# Assay results: publication PMC7862700, “An all-to-all approach to the identification of sequence-specific readers for epigenetic DNA modifications on cytosine”
# How the values were obtained:
# Experiment in all cases: DAPPL (digital affinity profiling via proximity ligation, sequencing); 10 mM Tris-HCl pH 7.5, 50 mM NaCl, 1 mM DTT, 4% glycerol, room temperature, 30 min; GST-TFs on glutathione beads, 16-mer random dsDNA library, 0.1% formaldehyde crosslink after washing; high values mean tight binding
# Settings in all cases: protein: recombinant; tags: N-terminal GST; dsDNA, one strand shown
# [1] = biological target: T1, ERF (Homo sapiens, UniProt P50548 1-548)
# T1 sequence: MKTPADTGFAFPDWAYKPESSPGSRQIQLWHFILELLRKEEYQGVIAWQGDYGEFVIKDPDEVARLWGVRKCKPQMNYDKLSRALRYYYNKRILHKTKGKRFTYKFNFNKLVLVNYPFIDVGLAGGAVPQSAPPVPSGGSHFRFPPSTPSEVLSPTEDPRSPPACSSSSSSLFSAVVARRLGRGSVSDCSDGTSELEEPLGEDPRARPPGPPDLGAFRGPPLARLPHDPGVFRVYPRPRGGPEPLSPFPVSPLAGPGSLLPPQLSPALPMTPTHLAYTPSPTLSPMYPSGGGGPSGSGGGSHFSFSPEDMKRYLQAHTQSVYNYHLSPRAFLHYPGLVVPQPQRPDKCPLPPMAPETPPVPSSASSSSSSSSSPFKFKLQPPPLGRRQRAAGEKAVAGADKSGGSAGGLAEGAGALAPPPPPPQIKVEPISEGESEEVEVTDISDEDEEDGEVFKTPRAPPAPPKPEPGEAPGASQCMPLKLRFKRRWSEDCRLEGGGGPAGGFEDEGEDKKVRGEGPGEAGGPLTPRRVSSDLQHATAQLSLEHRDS
# Procedure, shortened: (§1)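 After expression in yeast as GST fusions, human transcription factors were bound to glutathione beads, DNA-barcoded and mixed with a tag-only sample. The pools were incubated with 200 nmole of a 16-mer random double-stranded DNA library in Tris/NaCl/DTT/glycerol buffer (30 min, room temperature), washed and crosslinked with 0.1% formaldehyde. Proximity ligation with BsaI/T4 ligase ran for 1 h at 37 °C, before PCR amplification and sequencing on an Illumina NextSeq500. Binding signal is a hexamer's read frequency for a factor divided by its frequency for the tag-only sample.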
# [2] = biological target: T2, ETV3L (Homo sapiens, UniProt Q6ZN32 1-361)
# T2 sequence: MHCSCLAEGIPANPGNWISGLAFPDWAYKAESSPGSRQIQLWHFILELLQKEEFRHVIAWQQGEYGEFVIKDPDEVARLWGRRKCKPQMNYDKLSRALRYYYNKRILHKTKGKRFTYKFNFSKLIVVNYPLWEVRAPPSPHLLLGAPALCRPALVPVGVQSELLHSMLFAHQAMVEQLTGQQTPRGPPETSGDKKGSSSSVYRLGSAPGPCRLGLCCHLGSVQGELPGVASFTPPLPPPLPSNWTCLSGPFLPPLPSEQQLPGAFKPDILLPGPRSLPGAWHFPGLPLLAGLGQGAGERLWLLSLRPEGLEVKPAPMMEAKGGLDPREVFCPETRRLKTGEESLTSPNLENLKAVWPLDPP
# Procedure, shortened: as §1
# [3] = biological target: T3, ETS2 (Homo sapiens, UniProt P15036 1-469)
# T3 sequence: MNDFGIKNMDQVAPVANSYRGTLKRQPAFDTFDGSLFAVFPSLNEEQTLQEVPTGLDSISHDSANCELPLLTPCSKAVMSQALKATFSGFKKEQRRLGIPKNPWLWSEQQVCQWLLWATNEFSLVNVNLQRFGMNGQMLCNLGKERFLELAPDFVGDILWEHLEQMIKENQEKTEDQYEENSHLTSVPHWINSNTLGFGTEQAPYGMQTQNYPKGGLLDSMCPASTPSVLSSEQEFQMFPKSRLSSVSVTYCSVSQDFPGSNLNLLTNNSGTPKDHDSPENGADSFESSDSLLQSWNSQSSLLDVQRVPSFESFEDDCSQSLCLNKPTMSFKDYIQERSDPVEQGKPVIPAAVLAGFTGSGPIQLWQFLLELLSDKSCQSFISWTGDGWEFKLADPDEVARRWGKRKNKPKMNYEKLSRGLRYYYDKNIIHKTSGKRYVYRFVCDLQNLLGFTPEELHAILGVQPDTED
# Procedure, shortened: as §1
# [4] = biological target: T4, SPDEF (Homo sapiens, UniProt O95238 1-335)
# T4 sequence: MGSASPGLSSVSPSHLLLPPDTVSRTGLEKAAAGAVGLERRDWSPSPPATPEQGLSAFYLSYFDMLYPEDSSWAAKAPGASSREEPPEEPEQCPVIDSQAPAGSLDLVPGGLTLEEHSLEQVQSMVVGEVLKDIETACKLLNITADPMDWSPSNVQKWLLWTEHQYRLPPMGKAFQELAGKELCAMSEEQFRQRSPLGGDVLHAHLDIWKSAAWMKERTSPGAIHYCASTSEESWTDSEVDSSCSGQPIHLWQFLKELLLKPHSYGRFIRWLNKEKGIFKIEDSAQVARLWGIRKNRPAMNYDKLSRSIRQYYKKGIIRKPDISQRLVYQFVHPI
# Procedure, shortened: as §1
# [5] = biological target: T5, ETV7 (Homo sapiens, UniProt Q9Y603 1-341)
# T5 sequence: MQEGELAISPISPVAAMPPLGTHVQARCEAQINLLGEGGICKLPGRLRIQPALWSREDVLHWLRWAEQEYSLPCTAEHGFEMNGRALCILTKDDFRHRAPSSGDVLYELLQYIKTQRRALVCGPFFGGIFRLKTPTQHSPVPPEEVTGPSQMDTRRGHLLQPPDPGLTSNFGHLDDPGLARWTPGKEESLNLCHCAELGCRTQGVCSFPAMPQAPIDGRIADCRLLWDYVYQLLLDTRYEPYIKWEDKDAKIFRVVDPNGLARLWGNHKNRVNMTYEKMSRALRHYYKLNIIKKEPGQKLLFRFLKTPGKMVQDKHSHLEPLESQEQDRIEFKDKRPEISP
# Procedure, shortened: as §1
# [6] = biological target: T6, ELF5 (Homo sapiens, UniProt Q9UKW6-2 1-255)
# T6 sequence: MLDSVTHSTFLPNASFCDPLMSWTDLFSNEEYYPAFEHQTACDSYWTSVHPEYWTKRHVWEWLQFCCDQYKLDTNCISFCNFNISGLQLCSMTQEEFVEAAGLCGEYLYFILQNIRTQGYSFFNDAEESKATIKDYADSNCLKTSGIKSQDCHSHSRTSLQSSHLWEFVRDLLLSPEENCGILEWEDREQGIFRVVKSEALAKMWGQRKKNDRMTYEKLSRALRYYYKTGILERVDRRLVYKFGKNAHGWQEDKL
# Procedure, shortened: as §1
# [7] = biological target: T7, ETV3 (Homo sapiens, UniProt P41162-2 1-143)
# T7 sequence: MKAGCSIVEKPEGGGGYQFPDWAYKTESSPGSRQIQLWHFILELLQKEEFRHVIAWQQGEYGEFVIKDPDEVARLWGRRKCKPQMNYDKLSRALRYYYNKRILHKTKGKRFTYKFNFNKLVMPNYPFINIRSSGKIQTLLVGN
# Procedure, shortened: as §1
# [8] = biological target: ETV6 (Homo sapiens, UniProt P41212 1-452)
# Procedure, shortened: as §1
# Sequence of ETV6 (P41212 whole entry): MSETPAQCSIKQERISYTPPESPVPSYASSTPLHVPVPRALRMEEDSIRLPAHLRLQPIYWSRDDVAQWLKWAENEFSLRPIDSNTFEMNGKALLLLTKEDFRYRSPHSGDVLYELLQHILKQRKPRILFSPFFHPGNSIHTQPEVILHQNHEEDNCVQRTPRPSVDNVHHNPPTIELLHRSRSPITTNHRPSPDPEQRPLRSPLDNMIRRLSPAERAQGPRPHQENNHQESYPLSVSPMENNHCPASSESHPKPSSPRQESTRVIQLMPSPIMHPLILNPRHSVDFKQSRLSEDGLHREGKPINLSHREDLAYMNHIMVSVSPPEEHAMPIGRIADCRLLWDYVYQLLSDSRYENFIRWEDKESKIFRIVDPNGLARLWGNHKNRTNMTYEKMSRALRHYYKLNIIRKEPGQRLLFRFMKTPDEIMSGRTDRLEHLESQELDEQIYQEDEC
Sequence,binding signal [1],binding signal [2],binding signal [3],binding signal [4],binding signal [5],binding signal [6],binding signal [7],binding signal [8]
TAAAAA,"1.37 fold enrichment (6-mer frequency, TF over GST control)","1.37 fold enrichment (6-mer frequency, TF over GST control)","1.33 fold enrichment (6-mer frequency, TF over GST control)","1.32 fold enrichment (6-mer frequency, TF over GST control)","1.31 fold enrichment (6-mer frequency, TF over GST control)","1.29 fold enrichment (6-mer frequency, TF over GST control)","1.25 fold enrichment (6-mer frequency, TF over GST control)","1.26 fold enrichment (6-mer frequency, TF over GST control)"
CTGCAT,"1.38 fold enrichment (6-mer frequency, TF over GST control)","1.66 fold enrichment (6-mer frequency, TF over GST control)","1.4 fold enrichment (6-mer frequency, TF over GST control)","1.57 fold enrichment (6-mer frequency, TF over GST control)","1.41 fold enrichment (6-mer frequency, TF over GST control)","1.29 fold enrichment (6-mer frequency, TF over GST control)","1.24 fold enrichment (6-mer frequency, TF over GST control)","1.25 fold enrichment (6-mer frequency, TF over GST control)"
AAAAGC,"1.15 fold enrichment (6-mer frequency, TF over GST control)","1.23 fold enrichment (6-mer frequency, TF over GST control)","1.15 fold enrichment (6-mer frequency, TF over GST control)","1.07 fold enrichment (6-mer frequency, TF over GST control)","1.35 fold enrichment (6-mer frequency, TF over GST control)","1.26 fold enrichment (6-mer frequency, TF over GST control)","1.22 fold enrichment (6-mer frequency, TF over GST control)","1.26 fold enrichment (6-mer frequency, TF over GST control)"
TTTCGG,"1.17 fold enrichment (6-mer frequency, TF over GST control)","1.22 fold enrichment (6-mer frequency, TF over GST control)","1.24 fold enrichment (6-mer frequency, TF over GST control)","1.21 fold enrichment (6-mer frequency, TF over GST control)","1.28 fold enrichment (6-mer frequency, TF over GST control)","1.21 fold enrichment (6-mer frequency, TF over GST control)","1.16 fold enrichment (6-mer frequency, TF over GST control)","1.19 fold enrichment (6-mer frequency, TF over GST control)"
TAGTAT,"1.29 fold enrichment (6-mer frequency, TF over GST control)","1.23 fold enrichment (6-mer frequency, TF over GST control)","1.27 fold enrichment (6-mer frequency, TF over GST control)","1.15 fold enrichment (6-mer frequency, TF over GST control)","1.44 fold enrichment (6-mer frequency, TF over GST control)","1.25 fold enrichment (6-mer frequency, TF over GST control)","1.26 fold enrichment (6-mer frequency, TF over GST control)","1.29 fold enrichment (6-mer frequency, TF over GST control)"
CTTTTT,"1.31 fold enrichment (6-mer frequency, TF over GST control)","1.35 fold enrichment (6-mer frequency, TF over GST control)","1.31 fold enrichment (6-mer frequency, TF over GST control)","1.32 fold enrichment (6-mer frequency, TF over GST control)","1.37 fold enrichment (6-mer frequency, TF over GST control)","1.31 fold enrichment (6-mer frequency, TF over GST control)","1.24 fold enrichment (6-mer frequency, TF over GST control)","1.3 fold enrichment (6-mer frequency, TF over GST control)"
GTTTCC,"2.49 fold enrichment (6-mer frequency, TF over GST control)","2.7 fold enrichment (6-mer frequency, TF over GST control)","2.82 fold enrichment (6-mer frequency, TF over GST control)","2.75 fold enrichment (6-mer frequency, TF over GST control)","2.86 fold enrichment (6-mer frequency, TF over GST control)","3.9 fold enrichment (6-mer frequency, TF over GST control)","3.01 fold enrichment (6-mer frequency, TF over GST control)","3.24 fold enrichment (6-mer frequency, TF over GST control)"
CTCTGG,"1.36 fold enrichment (6-mer frequency, TF over GST control)","1.45 fold enrichment (6-mer frequency, TF over GST control)","1.19 fold enrichment (6-mer frequency, TF over GST control)","1.19 fold enrichment (6-mer frequency, TF over GST control)","1.33 fold enrichment (6-mer frequency, TF over GST control)","1.21 fold enrichment (6-mer frequency, TF over GST control)","1.31 fold enrichment (6-mer frequency, TF over GST control)","1.39 fold enrichment (6-mer frequency, TF over GST control)"
GTCTCA,"1.37 fold enrichment (6-mer frequency, TF over GST control)","1.3 fold enrichment (6-mer frequency, TF over GST control)","1.34 fold enrichment (6-mer frequency, TF over GST control)","1.29 fold enrichment (6-mer frequency, TF over GST control)","1.13 fold enrichment (6-mer frequency, TF over GST control)","1.3 fold enrichment (6-mer frequency, TF over GST control)","1.32 fold enrichment (6-mer frequency, TF over GST control)","1.16 fold enrichment (6-mer frequency, TF over GST control)"
TCATTC,"1.15 fold enrichment (6-mer frequency, TF over GST control)","1.28 fold enrichment (6-mer frequency, TF over GST control)","1.13 fold enrichment (6-mer frequency, TF over GST control)","1.09 fold enrichment (6-mer frequency, TF over GST control)","1.15 fold enrichment (6-mer frequency, TF over GST control)","1.12 fold enrichment (6-mer frequency, TF over GST control)","1.21 fold enrichment (6-mer frequency, TF over GST control)","1.24 fold enrichment (6-mer frequency, TF over GST control)"
CTTCAC,"1.44 fold enrichment (6-mer frequency, TF over GST control)","1.44 fold enrichment (6-mer frequency, TF over GST control)","1.36 fold enrichment (6-mer frequency, TF over GST control)","1.4 fold enrichment (6-mer frequency, TF over GST control)","1.45 fold enrichment (6-mer frequency, TF over GST control)","1.38 fold enrichment (6-mer frequency, TF over GST control)","1.45 fold enrichment (6-mer frequency, TF over GST control)","1.43 fold enrichment (6-mer frequency, TF over GST control)"
ATAATC,"1.2 fold enrichment (6-mer frequency, TF over GST control)","1.16 fold enrichment (6-mer frequency, TF over GST control)","1.16 fold enrichment (6-mer frequency, TF over GST control)","1.17 fold enrichment (6-mer frequency, TF over GST control)","1.14 fold enrichment (6-mer frequency, TF over GST control)","1.13 fold enrichment (6-mer frequency, TF over GST control)","1.15 fold enrichment (6-mer frequency, TF over GST control)","1.19 fold enrichment (6-mer frequency, TF over GST control)"
CTGAAA,"1.09 fold enrichment (6-mer frequency, TF over GST control)","1.1 fold enrichment (6-mer frequency, TF over GST control)","1.19 fold enrichment (6-mer frequency, TF over GST control)","1.16 fold enrichment (6-mer frequency, TF over GST control)","1.12 fold enrichment (6-mer frequency, TF over GST control)","1.09 fold enrichment (6-mer frequency, TF over GST control)","1.17 fold enrichment (6-mer frequency, TF over GST control)","1.16 fold enrichment (6-mer frequency, TF over GST control)"
ATAAAT,"1.19 fold enrichment (6-mer frequency, TF over GST control)","1.18 fold enrichment (6-mer frequency, TF over GST control)","1.19 fold enrichment (6-mer frequency, TF over GST control)","1.17 fold enrichment (6-mer frequency, TF over GST control)","1.14 fold enrichment (6-mer frequency, TF over GST control)","1.08 fold enrichment (6-mer frequency, TF over GST control)","1.19 fold enrichment (6-mer frequency, TF over GST control)","1.25 fold enrichment (6-mer frequency, TF over GST control)"
ATCTTA,"1.1 fold enrichment (6-mer frequency, TF over GST control)","1.1 fold enrichment (6-mer frequency, TF over GST control)","1.12 fold enrichment (6-mer frequency, TF over GST control)","1.12 fold enrichment (6-mer frequency, TF over GST control)","1.18 fold enrichment (6-mer frequency, TF over GST control)","1.11 fold enrichment (6-mer frequency, TF over GST control)","1.04 fold enrichment (6-mer frequency, TF over GST control)","1.14 fold enrichment (6-mer frequency, TF over GST control)"
